Measured values published in PubChem BioAssay AID623908 (Johns Hopkins Ion Channel Center, 2012).
Among all 2,500 compounds or so, about 1,500 (60%) were called active.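 The calls were made as follows: active = duplicate-averaged ratio beyond 3 SD from buffer wells, up or down, though filed actives are nearly all decreases; inactive = the rest.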 So high a share suggests a set chosen from earlier hits. These entries were drawn from the full list.

experiment: membrane potential response in parental HEK293 cells, counter-screen for CHT activator project, cell-based, membrane potential dye (AID 623908); conditions: parental HEK293, membrane potential dye fluorescence (FDSS); at 10 µM; measured after EC20 choline addition

Structure (SMILES) | ratio readout change
CCCCN(CCCC)CC(O)Cn1c2ccccc2c(=O)c2ccccc21 (configuration not stated) | -21.9 (active)
O=C(c1ccccc1F)N(Cc1ccccc1)Cc1ccccc1 | inactive
CN(C)c1ccnc(Nc2ccc(F)cc2)c1C#N | -45.1 (active)
O=C(Nc1ccccc1N1CCN(c2ccccc2)CC1)c1cccc(F)c1 | inactive
COc1ccc(CC2c3cc(OC)c(OC)cc3CC[N+]2(C)CCC(=O)OCCCCCOC(=O)CC[N+]2(C)CCc3cc(OC)c(OC)cc3C2Cc2ccc(OC)c(OC)c2)cc1OC (configuration not stated) | -31.4 (active)
CN(C)c1cc[n+](Cc2ccccc2)cc1 | -40.2 (active)
O=C(CCC1CCN(C(=O)c2cccc(Cl)c2F)CC1)Nc1ccccc1 | inactive
CC(=O)N1CC[n+]2c(-c3ccc([N+](=O)[O-])cc3)csc21 | -25.4 (active)
COc1ccc(C(O)(C2CCCCC2)C(CN2CCCC2)c2ccccc2)cc1 (configuration not stated) | inactive
COc1ccc(Cn2c(-c3ccc(Cl)cc3)c[n+]3ccccc23)cc1 | -66.1 (active)
CC(C)CC(COCc1ccc(Cl)cc1)N1CCN(C(=O)c2ccc(C(F)(F)F)cc2)CCC1=O (configuration not stated) | inactive
COc1cc2c(cc1OC)C(c1cccc([N+](=O)[O-])c1)=NCC2 | -64.5 (active)
Nc1scc[n+]1Cc1cccc2cccnc12 | -43.3 (active)
CCCCn1c(N)c(N(CCC(C)C)C(=O)c2ccc(COc3ccccc3)o2)c(=O)[nH]c1=O | inactive
COc1ccc2nc(/N=C(\N)NC(=O)Nc3ccccc3)nc(C)c2c1 | -41.4 (active)
CN1CCc2c(sc3c2c(NCc2ccco2)nc2nnnn23)C1 | -34.6 (active)
COc1ccccc1NC(=O)C1=C(C)Nc2nc3ccccc3n2C1c1cccs1 (configuration not stated) | inactive
Cc1nc2ccccc2c2oc(C(=O)NCCCN3CCC(C)CC3)cc12 | -28.4 (active)
Cc1nnc(-c2ccc(Oc3ccc(C)c(C)c3)c([N+](=O)[O-])c2)o1 | inactive
O=C(Nc1ccncc1)c1ccc(Cl)c([N+](=O)[O-])c1 | -45.8 (active)
N#C/C(=C\c1ccc(-c2cccc([N+](=O)[O-])c2)o1)C(=O)NCCN1CCOCC1 | -21.1 (active)
CCOC(=O)c1cccnc1NC(=O)c1ccncc1 | -20.3 (active)
Cc1cc(=O)oc2c(C)c(OC(C)C(=O)NC3CCN(Cc4ccccc4)CC3)ccc12 (configuration not stated) | -52.2 (active)
CCN1/C(=C/c2ccc3ccc(C)cc3[n+]2CC)Sc2ccccc21 | inactive

Structure (SMILES) | ratio readout change
COC(=O)c1sc(C(F)(F)F)c(-c2ccccc2)c1S(=O)(=O)N(C)C | inactive
Cc1ccc(C(=O)C[n+]2cc(-c3ccccc3)n3c2CCCCC3)cc1 | inactive
CC1=CC(C)(C)N(C(=O)CSc2nnc(-c3ccccc3)o2)c2ccc(C)cc21 | inactive
CC(Sc1nc2ccccc2c(=O)n1Cc1ccco1)C(=O)c1ccccc1 (configuration not stated) | inactive
COc1ccccc1NC(=O)CN(c1ccccc1OC)S(=O)(=O)c1ccccc1 | inactive
CC(Nc1nc(N2CCN(CCO)CC2)nc2ccccc12)c1ccccc1 (configuration not stated) | -58.8 (active)
Cc1cc(NC(=O)c2cnn3cccnc23)n(-c2ccccc2)n1 | -40.8 (active)
COc1nc(N=C(N)N)nc2c(C)cccc12 | -78.8 (active)
Cc1cc(=O)oc2cc(OCCC[n+]3ccccc3)ccc12 | -59.3 (active)
C[C@]1(C(=O)NCCc2c[nH]c3ccccc23)C=C[C@@H](Cc2ccccc2)N1C(=O)c1ccccc1 | inactive
CN(C)c1cc(N)c2ccccc2n1 (tested in a mixture with another compound) | -62.3 (active)
COC(=O)c1ccc(C(NC(=O)OCc2ccccc2)/C(C)=C/[C@@H](C)C(=O)NCc2ccc(OC)c(OC)c2)cc1 (some centres not stated) | inactive
CCCCCCCCCCOC(=O)Cn1c(COc2cccc(OC)c2)[n+](C)c2ccccc21 | -43.3 (active)
Cc1nc(N=C(N)N)nc2c(C)cccc12 | -65.7 (active)
N=c1c2c3c(sc2ncn1CCCN1CCOCC1)CCCCC3 | -59.9 (active)
Cc1c(CCOC(=O)CC23CC4CC(CC(C)(C4)C2)C3)sc[n+]1Cc1ccc([N+](=O)[O-])cc1 | -47 (active)
CCn1cc(S(=O)(=O)c2cccc(C)c2)c(=O)c2cc(F)c(N3CCN(C)CC3)cc21 | -55.2 (active)
CC(=O)c1ccccc1OCc1ccc(C(=O)c2ccccc2)cc1 | inactive
CN(C)/C=C/C(=O)c1cnc2sccn2c1=O | -39.9 (active)
COc1cccc(C(=O)NC(=O)Nc2nc(C)cc(C(F)(F)F)n2)c1 | -43.4 (active)
Cc1cc2c(cc1C)[n+](C)cn2CC(O)COCC1CC=CCC1 (configuration not stated) | -37.2 (active)
CCOc1ccc(C2c3[nH]c4ccccc4c3CCN2Cc2cccn2-c2ncccn2)cc1 (configuration not stated) | inactive
O=C1c2ccccc2C(=O)c2c1cccc2N1CCN(CCO)CC1 | -73.9 (active)
